Calls of active or inactive are those of the source.
How the values were obtained:
Albumin (Bos taurus) = Albumin (Bos taurus) (UniProt P02769); test: compounds binding labelled BSA control protein – biochemical, small-molecule microarray, Alexa647 label, 635/667 nm fluorescence, artefact control for SMM control protein annotation, profiling panel (AID 1118); details: BSA-A647 binding, fluorescence 635 nm, higher = more signal;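 further: score merges 667 nm emission intensity and signal-to-noise per printed compound spot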
Sequence of Albumin (Bos taurus) (P02769 whole entry, looked up): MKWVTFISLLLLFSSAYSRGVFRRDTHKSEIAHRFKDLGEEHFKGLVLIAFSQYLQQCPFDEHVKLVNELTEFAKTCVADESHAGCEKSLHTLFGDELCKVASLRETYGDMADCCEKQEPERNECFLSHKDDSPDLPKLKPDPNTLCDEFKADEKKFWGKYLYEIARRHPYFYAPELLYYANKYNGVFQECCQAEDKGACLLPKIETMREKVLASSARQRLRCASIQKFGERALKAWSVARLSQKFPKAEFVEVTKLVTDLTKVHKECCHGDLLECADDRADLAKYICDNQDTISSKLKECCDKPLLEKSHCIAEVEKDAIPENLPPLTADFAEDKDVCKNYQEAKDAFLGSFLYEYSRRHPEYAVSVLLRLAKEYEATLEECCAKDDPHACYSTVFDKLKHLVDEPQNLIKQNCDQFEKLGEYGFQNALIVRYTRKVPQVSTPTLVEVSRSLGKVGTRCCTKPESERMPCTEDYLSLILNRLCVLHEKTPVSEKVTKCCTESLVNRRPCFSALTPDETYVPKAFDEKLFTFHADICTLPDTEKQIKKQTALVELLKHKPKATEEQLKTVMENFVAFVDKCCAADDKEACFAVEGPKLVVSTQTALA

[1] = probe aXIP binding to arrayed compounds – biochemical, NeuroSMM set, 635/667 nm fluorescence, primary screen (AID 1119); details: small-molecule microarray, higher = more signal, called active from +8 up or from −8 down;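 further: probe is the protein aXip251-270 applied at 1 µg/mL to compound-printed slides; binding of probe to printed compounds measured as 667 nm fluorescence plus signal to noise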
[2] = probe aNOTCH3 binding on compound microarray – biochemical, small-molecule microarray, 635/667 nm fluorescence, primary screen (AID 1120); details: higher = more signal;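 further: probe is a biotin-tagged antibody raised against NOTCH3 rather than NOTCH3 protein; score merges spot fluorescence near 667 nm with spot signal to noise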
[3] = probe aNOTCH2 binding on compound microarray – biochemical, small-molecule microarray, 635/667 nm fluorescence, primary screen (AID 1121); details: higher = more signal;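 further: score merges feature fluorescence read at 667 nm with its signal to noise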
[4] = target: Carbonic anhydrase 2 (Homo sapiens) (UniProt P00918); test: compounds binding carbonic anhydrase 2 – biochemical, small-molecule microarray, Alexa647-labelled CAII, profiling panel (AID 1122); details: CAII-A647 binding fluorescence, higher = more signal
[5] = COS7 lysate on small-molecule microarray, probe aHis, 635 nm (AID 1123); details: COS7 cell lysate, fluorescence, higher = more signal;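 further: z-score combines 667nm fluorescence intensity with signal-to-noise per printed compound spot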
[6] = probe aLAP1 signal on lysate-treated microarray – cell lysate, small-molecule microarray, COS7 lysate, primary screen (AID 1124); details: probe aLAP1, fluorescence, higher = more signal;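 further: lysate comes from COS7 cells expressing LAP1 and is applied at 0.3 µg/mL; score merges spot fluorescence near 667 nm with signal-to-noise over triplicate slides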
Sam68 (KHDRBS1) = test: compounds binding KHDRBS1 protein – biochemical, small-molecule microarray, 635 nm fluorescence, primary screen (AID 1125); details: higher = more signal;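 further: score merges 667 nm channel intensity with signal to noise over triplicate slides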
[7] = tested on: Chordin-like protein 2 (CHRDL2); test: compounds binding chordin-like 2 – biochemical, small-molecule microarray, 635 nm fluorescence, primary screen (AID 1126); details: fluorescence 635 nm, higher = more signal;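 further: printed compound slides probed with Chrdl2 protein at 4 µg/mL for 1 h at 4 C; score merges 667 nm emission intensity with signal to noise over three replicate slides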
[8] = target: Concanavalin-A (Canavalia ensiformis) (UniProt P02866); test: compounds binding concanavalin A lectin – biochemical, small-molecule microarray, Alexa647 label, 635 nm, artefact control for SMM control protein annotation, primary screen (AID 1127); details: ConA-A647 binding fluorescence, higher = more signal;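 further: z combines 667 nm emission intensity with signal-to-noise across three replicate slides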
Sequence of Concanavalin-A (Canavalia ensiformis) (P02866 whole entry, looked up): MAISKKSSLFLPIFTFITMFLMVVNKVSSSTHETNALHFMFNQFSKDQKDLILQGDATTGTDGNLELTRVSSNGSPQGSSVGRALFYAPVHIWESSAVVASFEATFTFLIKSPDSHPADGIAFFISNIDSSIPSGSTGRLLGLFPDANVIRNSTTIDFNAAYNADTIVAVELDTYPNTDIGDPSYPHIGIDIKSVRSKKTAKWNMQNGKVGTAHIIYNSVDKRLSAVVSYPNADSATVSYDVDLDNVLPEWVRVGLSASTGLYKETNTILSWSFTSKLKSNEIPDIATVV

Row | SMILES | composite z-score (Albumin (Bos taurus)) | composite Z-score [1] | composite z-score [2] | composite z-score [3] | composite z-score [4] | composite z-score [5] | composite z-score [6] | composite z-score (Sam68 (KHDRBS1)) | composite z-score [7] | composite z-score [8]
1 | C=CCC(OC(C)=O)[C@@H]1[C@@H](N(Cc2ccc(-c3cccc(C(F)(F)F)c3)o2)C(=O)Cc2ccc(F)cc2)c2cc(OCCCO)ccc2N1C(=O)c1ccc(-c2ccccc2)cc1 (stereo not given in full) | -0.701 | -0.014 (inactive) | -0.0996 | -0.154 | -0.215 | -0.197 | 0.0045 | -0.443 | -0.294 | -1.04
2 | C[C@]1(C(=O)NCCN2CCOCC2)c2ccccc2C(=O)N(Cc2ccccc2)[C@H]1c1ccc(CO)cc1 | -0.0435 | -0.61 (inactive) | -0.257 | -0.154 | 0.733 | 0.652 | 0.389 | -0.791 | -0.479 | 0.657
3 | O=C(CS)NCCCCCCNC(=O)[C@@H]1C[C@@H]2C(=O)N[C@@H](Cc3ccccc3)C(=O)N2[C@@H]1c1ccc(O)cc1 | -0.318 | 1.1 (inactive) | -0.128 | -0.168 | 0.636 | 2.87 | 1.47 | 1.28 | 0.976 | 0.938
4 | C[C@@H]1CC[C@H]2C(=O)N3[C@@H](CC[C@@H](C)[C@@H]3c3cccc(N4CCOCC4)c3)C(=O)N2[C@H]1c1cccc(Br)c1 | 0.718 | 0.307 (inactive) | -0.0259 | -0.0956 | 0.459 | 0.425 | 0.336 | 1.16 | 0.932 | 0.92
5 | CO[C@H]1COC(=O)[C@@H](C)COC(=O)[C@H](Cc2ccccc2)NC(=O)CC=C[C@H]1C | -0.73 | 0.0953 (inactive) | -0.208 | -0.223 | -0.315 | -0.557 | -0.399 | 0.294 | 1.48 | -0.268
6 | C[C@]1(C(=O)NCc2ccccc2)c2ccccc2C(=O)N(Cc2cc(C(F)(F)F)cc(C(F)(F)F)c2)[C@H]1c1ccc(CO)cc1 | 0.157 | -0.471 (inactive) | 0.154 | 0.0827 | 0.529 | 0.9 | 0.158 | 1.3 | 0.242 | 0.677
7 | N#Cc1ccc(NN2C(C(O)CCc3ccccc3)C=CC3C(=O)N(c4ccccc4)C(=O)C32)cc1 (stereo not given) | 1.06 | 0.265 (inactive) | 0.123 | 0.0532 | 0.745 | 2.21 | 0.647 | 0.924 | -0.794 | 0.831
8 | COCCOC(=O)N1C(=O)[C@@]2(c3cc(C#CCNC(N)=O)ccc31)[C@H](c1ccccc1OCCO)N1[C@H](c3ccccc3)[C@H](c3ccccc3)OC(=O)[C@H]1[C@@H]2C(=O)NC[C@H](O)c1ccccc1 | 0.679 | 0.25 (inactive) | 0.163 | -0.113 | 0.681 | 2.12 | 0.717 | 1.28 | 0.0781 | 1.08
9 | C[C@H]1COC(=O)[C@H](Cc2ccccc2)NC(=O)[C@@H](C)COC(=O)[C@H](Cc2ccccc2)NC1=O | 0.732 | 0.0705 (inactive) | -0.0377 | -0.0967 | 0.447 | 0.612 | 0.275 | 1.27 | 0.845 | 0.892
10 | CC[C@@H]1C=C(C(=O)O)[C@H](c2ccccc2)N1S(=O)(=O)c1ccc([N+](=O)[O-])cc1 | 0.938 | 0.0692 (inactive) | 0.0793 | -0.0983 | 0.514 | 2.43 | 0.612 | 1.04 | -0.812 | 0.942
11 | CCC1=C2CN(Cc3ccccc3Br)[C@@H]([C@@H](O)Cc3ccccc3)C2C=CCC1 (stereo not given in full) | 0.714 | 1.22 (inactive) | -0.0277 | -0.123 | 0.366 | 1.01 | -0.0566 | 1.3 | 0.611 | 0.646
12 | CC(C)[Si](OCC[C@H]1O[C@]2(C(=O)N(Cc3ccccc3)c3ccccc32)[C@@H](C)[C@@H]1[Si](C)(C)O)(C(C)C)C(C)C | 0.114 | -0.0745 (inactive) | 0.0026 | -0.148 | 0.191 | 0.379 | 0.0893 | 0.0631 | -0.0644 | 0.367
13 | COCCOC(=O)N1C(=O)[C@@]2(c3cc(C#CCCO)ccc31)[C@H](C(=O)N1CCCCCCC1)[C@H]1C(=O)O[C@H](c3ccccc3)[C@H](c3ccccc3)N1[C@@H]2c1ccc(O)cc1 | 0.792 | 0.516 (inactive) | 0.715 | 0.102 | 0.731 | 2.81 | 0.837 | 1.29 | 0.279 | 1.11
14 | CO[C@H]1O[C@H](CO)[C@@H](OC(=O)Nc2ccccc2)[C@H](OC(=O)Nc2ccc3c(c2)OCO3)[C@@H]1OC(=O)Nc1ccc2c(c1)OCO2 | 0.536 | 0.741 (inactive) | 0.0459 | -0.101 | 0.655 | 2.17 | 0.759 | 1.3 | -0.17 | 1.12
15 | C=CCOC(=O)[C@@H]1[C@H]2C(=O)O[C@H](c3ccccc3)[C@H](c3ccccc3)N2[C@H](c2ccc(OCCOC(=O)[C@H]3C[C@H]4C(=O)N5CCC[C@H]5C(=O)N4[C@H]3c3ccc(O)cc3)cc2)[C@@]12C(=O)Nc1ccccc12 | -0.876 | 0.223 (inactive) | -0.125 | -0.185 | 0.252 | 1.12 | 0.333 | 1.27 | 0.95 | 1.19
16 | CO[C@H]1O[C@H](CO)[C@@H](OC(=O)CCc2ccccc2)[C@@H]2OC(=O)[C@H](Cc3cccc(Br)c3)C/C=C/C[C@@H](Cc3cccc(Br)c3)C(=O)O[C@@H]12 | 0.803 | 0.258 (inactive) | -0.15 | -0.114 | 0.76 | 1.04 | 0.0054 | 0.7 | -1.41 | 0.014
17 | CO[C@H]1COC(=O)CC=C[C@H](C)[C@@H](OC)COC(=O)[C@H](Cc2ccccc2)NC(=O)CC=C[C@@H]1C | -2.12 | 0.699 (inactive) | -0.132 | -0.0743 | -0.961 | -0.566 | -0.287 | -0.777 | 1.46 | -2.53
18 | O=C1O[C@H](c2ccccc2)[C@H](c2ccccc2)N2[C@H]1[C@@H](C(=O)Nc1nc3ccccc3s1)[C@]1(C(=O)Nc3ccc(C#CC4(O)CCCCCC4)cc31)[C@H]2c1ccc(O)cc1 | 0.934 | 0.928 (inactive) | 0.116 | -0.0283 | 0.415 | 2.53 | 0.797 | 1.3 | 0.528 | 1.14
19 | Cc1ccc(S(=O)(=O)c2cc3oc2CC[C@@H](CO)NC(=O)N(C)Cc2cn(nn2)C[C@H](Cc2ccccc2)NC3=O)cc1 | 0.811 | 0.222 (inactive) | -0.0006 | -0.145 | 0.581 | 0.682 | 0.192 | 0.476 | -0.479 | 0.894
20 | Cc1ccc(S[C@]2(C(=O)NCCCN(C)C)CC(=O)N(Cc3ccccc3)[C@@H]2c2ccc(CO)cc2I)cc1 | 0.717 | 0.35 (inactive) | 0.0762 | -0.0771 | 0.688 | 2 | 0.755 | -0.381 | -0.855 | 0.362
21 | COC(=O)Cn1c(C(=O)N2CCCC2)cc2c1C[C@H]1CN(C(=O)c3ccccc3)[C@@](Cc3ccc(OC)cc3)(C(=O)OC)[C@@H]21 | 0.92 | 1.09 (inactive) | 0.707 | 0.375 | 0.587 | 2.68 | -0.268 | 0.931 | 0.207 | 0.73
22 | C[N+](C)(C)CCCCNC(=O)[C@H]1C[C@H]2C(=O)NCC(=O)N2[C@H]1c1cccc(OCCO)c1 | -1.39 | 1.49 (inactive) | 0.147 | -0.112 | 0.454 | 0.961 | 0.258 | 1.05 | 1.45 | 1.12
23 | CO[C@H]1COC(=O)CC=C[C@H](C)[C@@H](OC)COC(=O)CC=C[C@@H]1C | -0.683 | 0.142 (inactive) | -0.155 | -0.14 | -0.782 | -0.702 | -0.36 | -0.294 | 1.21 | -1.25
24 | O=C1c2ccccc2[C@](Cc2ccccc2I)(C(=O)NCC(F)(F)F)[C@H](c2ccc(CO)cc2)N1Cc1ccccc1C(F)(F)F | 0.89 | 0.34 (inactive) | -0.099 | -0.175 | 0.411 | 1.58 | 0.494 | 1.32 | -0.324 | 0.609
25 | O=C(NCc1ccccc1)[C@@]1(Cc2ccccc2)COC(c2ccc(OCCCO)cc2)=N1 | 0.48 | -0.179 (inactive) | 0.0539 | -0.0063 | 0.504 | 1.71 | 0.144 | 0.682 | -0.594 | 0.865
26 | O=C1OCCC/C=C\[C@H]2OC34C=CCN(CCN5CCOCC5)C(=O)[C@H]3N(CCCCCO)C(=O)[C@@H]4C12 (stereo not given in full) | -1.22 | 1.39 (inactive) | -0.246 | -0.162 | 0.816 | -0.687 | -0.401 | -0.369 | -1.15 | -0.167
27 | COc1ccc(NN2C(C(O)c3cc(OC)c(OC)c(OC)c3)C=CC3C(=O)N(C4CCCCC4)C(=O)C32)cc1 (stereo not given) | 1.02 | 0.487 (inactive) | 0.831 | 0.531 | 0.211 | 2.42 | 0.754 | 1.3 | -1.2 | 1.1
